Assay outcomes (PubChem BioAssay)
A selection: hits, their analogues and other compounds. The true share with any hit is near 19%.
HT1080 IDH1KD tx: kills HT-1080 cells with IDH1 knockdown; HT-1080 IDH1 knockdown viability, ATP luminescence, 48 h; hit rate 2% among 360,000; Potency, µM (doses to about 46.1 µM), without a hit: at the top dose activity, negative = toxicity, most hits filed as cytotoxic;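 note: 0% = DMSO wells and -100% = cell-free medium wells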
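IDH1KD HT-1080 cells, 750/well, RPMI + 5% FBS; compound pinned after 2 h settling; 48 h, 37 °C; CellTiter-Glo luminescence; % activity normalised to DMSO and no-cell wells; curves fitted, classed by r2 and efficacy.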
KB-3-1 tox: KB-3-1 parental cell cytotoxicity | Potency, µM (series often up to 46.1 µM), most hits filed as cytotoxic | hit rate 1.4% among 400,000 | KB-3-1 viability, CellTiter-Glo ATP luminescence, 72 h; note: nearly all actives have a fitted effect of over 60% in size
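Parental KB-3-1 viability, qHTS format: 72 h compound exposure, 37 °C; CellTiter-Glo; media-only wells and DMSO plates as controls; concentration-effect fits on corrected data.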
TDP1 cell noCPT: qHTS for Inhibitors of human tyrosyl-DNA phosphodiesterase 1 (TDP1): qHTS in cells in absence of CPT. DT40 Tdp1-/- hTDP1 cells, no CPT, ATP luminescence, 48 h. Potency, µM (titrated, usually from 46.2 µM), for the others: top-dose activity change, negative = growth inhibition, actives largely listed as inhibitors. hit rate 15% among 420,000. AID 686978, 2013; note: nearly all actives have a fitted effect of over 55% in size
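Chicken DT40 Tdp1-/- cells stably complemented with human TDP1 were seeded at 400 cells/well with DMSO in place of 20 nM camptothecin. After compound pinning, cells grew at least 48 hr at 37 °C; viability read by CellTiter-Glo luminescence.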
TDP1 cell CPT: DT40-hTDP1 cell growth loss with CPT; chicken DT40 Tdp1-/-;hTDP1 cells + 20 nM CPT, ATP luminescence, 48 h; Potency, µM (doses to about 46.2 µM), inactives show at the top dose activity change, negative = growth inhibition, hits mostly inhibitors; hit rate 12% among 420,000; note: nearly all actives have a fitted effect of over 55% in size
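Cell growth measured by CellTiter-Glo luminescence after a minimum 48 h, 37 C compound exposure with 20 nM CPT in Tdp1-knockout DT40 cells stably expressing hTDP1, seeded 400/well; qHTS titration format.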
HT1080NT lethal: kills 2HG-producing HT-1080-NT fibrosarcoma cells; HT-1080-NT fibrosarcoma viability, CellTiter-Glo ATP luminescence, 48 h; Potency, µM (highest dose often 46.1 µM), for inactives: top-dose activity, negative = less viability, hits mostly cytotoxic; hit rate 1.6% among 360,000; AID 686970;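 note: NT is the 2HG producing partner of a matched IDH1 knockdown line; 0% = DMSO-treated cells and -100% = media-only wells without cells; nearly all actives have a fitted effect of over 55% in size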
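HT-1080-NT fibrosarcoma cells (2HG-overproducing), 750 cells/well in RPMI with 5% FBS, dosed after 2 h and incubated 48 h at 37C. CellTiter-Glo luminescence normalized to DMSO and no-cell wells; concentration-response curves fitted and classed.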
KB-V1 MDR tox: KB-V1 MDR subline cytotoxicity; AID 1347076; Potency, µM (series often up to 46.1 µM), usual class: cytotoxic; hit rate 3.4% among 400,000; KB-V1 MDR cells viability, CellTiter-Glo, 72 h; note: nearly all actives have a fitted effect of over 60% in size
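Luminescent ATP read-out (CellTiter-Glo, 10 min) measures survival of drug-selected KB-V1 MDR cells after 72 h, 37 degrees C compound exposure. Medium: phenol-red-free DMEM, 10% FBS. Values from fitted concentration-response curves.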
Starred values were filed as active, the others as inactive; i = inactive; u = inconclusive; x = no result shown; [ ] = dose if it differs, or a comment. Calls come from the whole dose curve; as a rule, active = well fitted curve in the direction sought with a large enough effect; inconclusive = small, poorly fitted or top-dose-only effect, or another doubt; inactive = no such curve, though single readings can be large; an effect the other way counts as inactive or inconclusive. Unless noted, % is set by controls: 0 for no effect and ±100 for the full control effect; potency is the fitted concentration of half-maximal effect.

SMILES | HT1080 IDH1KD tx | KB-3-1 tox | TDP1 cell noCPT | TDP1 cell CPT | HT1080NT lethal | KB-V1 MDR tox
O=[N+]([O-])c1ccc2c(c1)c1ccccc1n2CCO | u | u | u | 9% | u | 8.2µM*
CN(Cc1ccccc1)C(=O)CCSc1nc(-c2ccc3c(c2)OCO3)cc(C(F)(F)F)n1 | u | i | 18µM* | u | -10% | 2.6µM*
Cc1cc(=O)oc(C)c1C(=O)N1CCN(C(c2ccccc2)c2ccccc2)CC1 | 0% | i | 29µM* | 21µM* | -2% | i
CCOC(=O)c1sc(/S(C)=N\S(=O)(=O)c2cccc(Cl)c2)c2c1CCC=C2 (configuration not stated) | 6% | i | 16µM* | u | -2% | i
Cc1sc2ccc3sccc3c2[n+]1C | -18% | i | 21µM* | 8.2µM* | 5% | i
COc1cc(CN2CCC(C(=O)NC(c3ccc(F)cc3)c3ccc4ccccc4n3)CC2)cc(OC)c1 (configuration not stated) | 3.3µM* | 5.2µM* | 2.9µM* | 3.7µM* | 2.3µM* | u
Cc1cc(NC(=O)c2csc([C@@H]3O[C@H](CO)[C@H](O)[C@H](O)[C@H]3O)n2)n(C)n1 | 0% | i | -2% | -17% | 29% | i
COc1cccc(CN2C(=O)C(C)N(C(=O)c3ccccc3)c3ccccc32)c1 (configuration not stated) | -2% | i | 6.5µM* | 13µM* | u | u
Cc1[nH][nH]c(=O)c1/C=N/N1CCOCC1 | -1% | i | 14% | 6% | 17% | i
O=C(COC(=O)CC1c2ccccc2CCN1S(=O)(=O)c1ccccc1)Nc1ccccc1 (configuration not stated) | -1% | i | 21µM* | u | -2% | u
Cc1ccc(S(=O)(=O)NC(CC(=O)OCc2ccccc2)C(=O)OCc2ccccc2)cc1 (configuration not stated) | 17% | u | u | -26% | 5% | i
Cc1c(C(=O)NCCCN2CCOCC2)oc2c1C1(CCC2)SCCS1 | 12% | i | 23µM* | 12µM* | 5% | i
COc1ccccc1Cc1c(-c2cccc(Cl)c2)nc2ccc(Br)cn12 | -5% | i | 21µM* | 23µM* | -2% | i
CCOc1ccc(N=C2SC(C(=O)Nc3ccccc3C#N)C(N)=C2C(=O)Nc2ccc(Cl)cc2)cc1 (configuration not stated) | 9% | i | 4% | 2% | 10% | i
Cc1ccc(N(CC(=O)NCc2ccccc2Cl)S(=O)(=O)c2c(C)noc2C)cc1 | 6% | i | u | 7% | 3% | i
CCOC(=O)C1=CN(CC)CCC1=O | 3% | i | -5% | -1% | 9% | i
COc1ccc(Nc2nc3ccccc3nc2NS(=O)(=O)c2ccc(Cl)cc2)cc1OC | x | u | u | 9.2µM* | x | u
CCC(=O)Nc1nnc(-c2ccc(OC)cc2)o1 | -4% | i | -17% | -15% | 1% | i
Cc1ccc2c(c1)cc1c(=O)n(CC(=O)NC(C)CCc3ccccc3)nc(C)n12 (configuration not stated) | x | x | -16% | -7% | x | x
CCOc1ccccc1CNC(=O)c1oc2c(c1C)-c1nn(Cc3cccc(Cl)c3)cc1CC2 | x | x | 21µM* | u | x | x
Cc1nn(CCC(=O)NCc2ccc(OC(C)C)cc2)c(=O)c2nn(-c3ccccc3)c(C)c12 | -1% | i | 7% | -16% | -1% | i
CCOC(=O)c1[nH]c(C)c(CCC(=O)N2CCN(c3cc(C)ccc3C)CC2)c1C | x | u | 23µM* | u | x | u
CC(=O)c1ccc(N/C=C/C(=O)c2ccc(Br)cc2)cc1 | 14% | i | -5% | -10% | 9% | i
COc1ccc(Cl)cc1NC(=O)COC(=O)C1CC(=O)N(Cc2ccccc2)C1 (configuration not stated) | 6% | i | -30% | -21% | 0% | i
COc1ccc(OCc2nc3c4c(-c5ccc(OC)cc5)c(-c5ccc(OC)cc5)oc4ncn3n2)cc1 | x | i | 3% | -8% | x | i
Cc1ccc2cc(CN(CC(C)C)S(=O)(=O)c3cccc4nonc34)c(=O)[nH]c2c1 | 21% | i | -14% | -29% | 8% | u
CCOCCCn1c(=N)c(S(=O)(=O)c2ccc(C)cc2)cc2c(=O)n3ccccc3nc21 | x | i | x | x | x | u
N=c1c2c(n(Cc3ccc(Cl)cc3)c3c1CCC3)CCC2 | 7.1µM* | i | 2.3µM* | 2.3µM* | 5µM* | i
CCn1ccc2cc(S(=O)(=O)N3CCCN(C(=O)NCCOC)CC3)ccc21 | x | i | x | x | x | i
Cc1ccc2c(c1)c1c3n2CCN(C(=O)Cn2c(-c4ccccc4)noc2=O)C3CCC1 (configuration not stated) | -24% | i | u | u | -13% | 4.1µM*
